HepG2 tox – qHTS for Inhibitors of TGF-b: Cytotox Counterscreen. AID 588856, 2011. HepG2 CAGA-GFP viability, ATP luminescence, 18 h. Potency, µM (titrated, usually from 46.1 µM), inactives show at the top dose activity change, negative = cytotoxicity, most hits filed as cytotoxic. actives 0.76% (n = 410,000)
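CellTiter-Glo luminescence gave cytotoxicity after 18 hours at 37 degrees C. The cells were HepG2 CAGA-GFP in 1% FBS DMEM, stimulated with 500 pg/mL TGF-beta after compound addition. %Activity was normalised to no-cell wells (complete cell-killing) and DMSO (no toxicity), and curves were fitted and classified.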
HT1080 IDH1KD tx – qHTS for induction of synthetic lethality in tumor cells producing 2HG: qHTS for the HT-1080-IDH1KD cell line; HT-1080 IDH1 knockdown viability, ATP luminescence, 48 h; Potency, µM (doses to about 46.1 µM), for the others: at the top dose activity, negative = toxicity, most hits filed as cytotoxic; actives 2% (n = 360,000); AID 686971, 2013;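 note: 0% = DMSO wells and -100% = cell-free medium wells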
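HT-1080-IDH1KD cells (IDH1 knocked down), 750/well in RPMI with 5% FBS, treated with compound 48 h at 37 degrees C. Viability by CellTiter-Glo luminescence, normalised to DMSO and no-cell wells; concentration-response curves classed.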
S2 tox – Viability Counterscreen for Primary qHTS for Inhibitors of ATXN expression; S2 cells (HEK-293 line with an ATXN2-luciferase reporter) viability, CellTiter-Fluor protease fluorescence, 24 h; Potency, µM (highest dose often 56.7 µM), hits mostly cytotoxic; actives 0.49% (n = 400,000); AID 651635, 2014; note: nearly all actives have a fitted effect of over 40% in size
HT1080-NT tox – qHTS for induction of synthetic lethality in tumor cells producing 2HG: qHTS for the HT-1080-NT fibrosarcoma cell line | Potency, µM (series often up to 46.1 µM), without a hit: at the highest dose activity, negative = less viability, usual class: cytotoxic | actives 1.6% (n = 360,000) | HT-1080-NT fibrosarcoma viability, CellTiter-Glo ATP luminescence, 48 h;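 note: NT is the 2HG producing partner of a matched IDH1 knockdown line; 0% = DMSO-treated cells and -100% = media-only wells without cells; nearly all actives have a fitted effect of over 55% in size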
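Viability by CellTiter-Glo luminescence after 48 h compound exposure at 37C of HT-1080-NT cells (750/well, RPMI, 5% FBS). % activity scaled between DMSO wells and medium-only wells, then curve-fitted and categorized by curve class.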
TGFb inhibitor – qHTS for Inhibitors of TGF-b; HepG2 CAGA-GFP TGF-b/SMAD3 reporter, GFP fluorescence, 18 h; TGF-beta stimulated, 500 pg/mL final; Potency, µM (titrated, usually from 46.1 µM), inactives show at the highest dose activity, negative = inhibition, usual class: inhibitors; actives 1.2% (n = 410,000); note: % is set by controls: 0 for no effect and ±100 for the full control effect; nearly all actives have a fitted effect of over 65% in size
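HEPG2 CAGA-GFP reporter cells (1000/well, DMEM with 1% FBS) received compounds, then recombinant TGF-beta at 500 pg/mL final for 18 hours at 37 degrees C. Per-cell GFP summed per well was normalised to unstimulated and stimulated DMSO controls before curve fitting.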
ATXN2 expr inh – Primary qHTS for Inhibitors of ATXN expression. actives 0.72% (n = 360,000). AID 1745845, 2022. Potency, µM (highest dose often 57 µM), inactives show top-dose activity change, negative = inhibition, usual class: inhibitors. HEK-293 ATXN2-luciferase reporter, luminescence, 24 h; note: % is set by controls: 0 for no effect and ±100 for the full control effect; nearly all actives have a fitted effect of over 55% in size
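ATXN2-luciferase reporter cells (luciferase flanked by upstream and downstream ATXN2 gene portions) were treated 24 h at 37 °C with compounds at up to 57 uM. SteadyGlo luminescence gave expression; GF-AFC fluorescence gave viability.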
Active calls of the source: *; i = inactive; u = inconclusive; x = no result shown; [ ] = another dose, or the depositor's remark. The list is not random: actives were taken first. Their share in the collection is about 3.8%. Calls come from the whole dose curve; as a rule, active = well fitted curve in the direction sought with a large enough effect; inconclusive = small, poorly fitted or top-dose-only effect, or another doubt; inactive = no such curve, though single readings can be large; an effect the other way counts as inactive or inconclusive. Potency is the fitted concentration of half-maximal effect.

SMILES	HepG2 tox	HT1080 IDH1KD tx	S2 tox	HT1080-NT tox	TGFb inhibitor	ATXN2 expr inh
Cc1c(C(=O)N/N=C/C(C)C)[nH]c2c([N+](=O)[O-])cccc12	-26%	2.6µM*	i	u	-29%	-25%
Cc1cc(C)cc(C(=O)OCC(=O)NCc2cccs2)c1	-4%	-10%	i	-13%	-14%	3%
Cc1ccc(S(=O)(=O)N2CCN(C(=O)c3ccc(OCc4c(C)noc4C)cc3)CC2)cc1	-21%	-9%	i	-7%	5%	-8%
Cc1cc(N2CCCCC2)nc2ccc(NC(=O)/C=C/c3ccccc3OC(C)C)cc12	4%	x	x	x	17%	x
COC(=O)c1ccc(C(=O)OC)c(NC(=O)N2CC3CCCN3c3ccccc32)c1 (stereo not given)	0%	x	x	x	-13%	x
COc1ccc(CNc2ncnc3nc[nH]c23)cc1OC	1%	x	x	x	-4%	x
COc1ccc(-c2cc3nc4n(c(=O)c3s2)CCC4)cc1	-38%	0%	i	2%[9.24 µM]	15%	5µM*
NC(c1csc(Nc2ncccn2)n1)C1CCCCC1 (stereo not given)	0%	-1%	i	-26%	2%	-26%
Cc1ccc(O)c(CNCCNCc2cc(C)ccc2O)c1	-64%	u	i	u	u	u
CCCCCCOC(=O)NC(=N)c1ccc(NCc2nc3cc(C(=O)N(CCC(=O)OCC)c4ccccn4)ccc3n2C)cc1	x	x	32µM*	x	x	32µM*
CN1CCN(CC(=O)Nc2nc(-c3c[nH]c4ccccc34)cs2)CC1	-7%	21µM*	u	u	-23%	-12%
Cc1ccc(N2CCN(C(=O)c3cc(-c4ccc(F)cc4)[nH]c3C)CC2C)cc1 (stereo not given)	-27%	18µM*	i	23µM*	u	2%
CCn1c(COc2cccc(C)c2C)nnc1SCC(=O)N1CCN(c2ccc(OC)cc2)CC1	4%	-19%	i	-8%	-2%	-18%
CN(C)CCNc1ncnc2c1ncn2[C@H]1CN(Cc2ccc(-c3ccccc3)cc2)C[C@@H](CO)O1	-88%	21µM*	u	6.5µM*	16µM*	u
COc1cccc(-c2cc(=O)c3ccccc3o2)c1N	x	x	x	x	x	26%
Cc1cc(C)nc(Nc2ccc(N3CCOCC3)cc2)n1	6%	28%	i	8%	10%	43%
CCCOc1ccc(C(=O)Nc2ccc(NC(=O)c3cccs3)cc2)cc1	16%	12%	i	1%	47%	-17%
Cc1cc(Cl)ccc1NC(=O)CCC(=O)N/N=C/c1cc([N+](=O)[O-])ccc1O	-3%	-22%	i	-18%	-20%	-3%[11.3 µM]
CCc1ccc(/C=C/C(=O)c2cc(Br)ccc(=O)c2O)cc1	-76%	u	u	21µM*	u	32µM*
COc1ccc(-c2nc(SCCOc3ccccc3Cl)n3[nH]c(=O)cc3n2)cc1	-21%	x	i	x	u	-7%
Cc1ccc(Nc2nc(C)c(NC(=O)c3ccc(C)cc3)c(Nc3ccc(C)cc3)n2)cc1	-18%	x	i	x	14µM*	u
CCN(Cc1ccccc1)c1ccc(N=Nc2nn(C)c(C)c2[N+](=O)[O-])cc1	3%	1%	u	-2%	11%	63%
Cc1ccc(OCCn2c(C3CC(=O)N(Cc4ccc(F)cc4)C3)nc3ccccc32)c(C)c1 (stereo not given)	18µM*	x	u	x	u	u
CCN(C(=O)c1cc2c(s1)-c1ccccc1OC2)c1cc(Cl)ccc1OC	-19%	x	i	x	8.9µM*	-20%
O=C(O)C1=NC(C(=O)O)CC(C=CN2c3cc(O)c(OC4OC(CO)C(O)C(O)C4O)cc3CC2C(=O)O)=C1 (stereo not given)	x	x	x	x	x	8%
SMILES	HepG2 tox	HT1080 IDH1KD tx	S2 tox	HT1080-NT tox	TGFb inhibitor	ATXN2 expr inh
CO[C@H]1[C@H](NC(=O)c2ccncc2)c2ccccc2C12CCN(C(=O)c1ccoc1)CC2	x	x	i	x	x	x
COC(=O)c1ccccc1-c1ccc(/C=N/NC(=O)c2cc3ccccc3o2)o1	-8%	-2%	i	-2%	u	-7%
CCCCCOc1ccc(Br)cc1CSC(=N)N	-102%	u	x	u	u	x
COc1ccc(C(=O)NCc2nc(-c3ccccc3NC(=O)c3cc(C)oc3C)oc2C)cc1F	x	x	i	x	x	x
c1ccc(CNc2nc(NCC3CC3)nc3cc(-c4ccccc4)sc23)cc1	-93%	u	u	23µM*	u	u
O=C(Nc1nnc(-c2ccccc2Cl)o1)c1ccco1	-6%	u	i	8.9µM*	17%	0%
CCCOCc1cc(CN2CCN(c3ccccc3OC)CC2)c(O)c2ncccc12	11µM*	x	x	x	2µM*	x
CCOc1ccc(OCCNC(=O)c2cc(C3CC3)nc3c2cnn3C(C)C)cc1	-34%	-24%	i	-6%	13µM*	-28%
CCCc1c(-c2cccc(Cl)c2)ncn1CCc1ccccc1OC	x	u	22µM*	u	x	u
CCCCNC(=O)C1(C)CCN1C(=O)c1cc(-c2cccs2)oc1C (stereo not given)	-54%	23µM*	i	u	u	-24%
COc1ccccc1NC(=O)c1c(N=Cc2c(O)ccc3ccccc23)cnn1C	-13%	5.8µM*	u	8.2µM*	-15%	-20%
